Values joined by “and” are separate entries in the source; they are usually repeats but may differ in a detail not shown here. Equal values may be shown once. About 83,000 compounds went through this panel and 20% of them were active in at least one assay; those are over-represented in the sample as a whole.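 Growth was measured after 48 h exposure to one concentration of compound in 96-well plates. Values under 10 count as active.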 A number with no mark means an inactive call. Active and inactive are the calls of the source.

For the assay, the system named is NCI-H23 lung. In words: NCI-60 one-dose screen, 48 h (100 = growth as untreated, 0 = no growth, -100 = all killed). To be noted: 10 µM unless noted.
`O=C(O)C1C2CCC1C(O)C2` (centres undefined): the growth was 99.1% and 99.6%.

For `CC1=C2[C@@H](CC1)[C@]1(C)O[C@@](C3CC3)(C[C@H]1OC(=O)CO)[C@H]2OC(=O)/C=C/c1ccccc1`, the growth is 103%.

`CON1CCC[C@]2(C)[C@H]3CC[C@@H]4[C@H]5[C@@H](O)C(C)(C)CC[C@]5(CO)CC[C@@]4(C)[C@]3(C)CC[C@H]2C1(C)C`: the growth was 102%.

As to `O=C(Nc1ccccc1C(=O)N/N=C(\c1ccccc1)c1ccccn1)c1ccccc1`, the growth is 24.9%.

For `CNC(=O)c1cc(Oc2ccc3nc(NC(=O)Nc4ccc(C(F)(F)F)cc4)sc3c2)ccn1`, the growth was 63.4%.

Take `COc1cc(CO)cc2cc3ccccc3nc12`: the growth was 97.3%.

With `Cc1ccc(S(=O)(=O)OC[C@@]2(C)CC[C@]3(C)CC[C@]4(C)C(=CC[C@@H]5[C@@]6(C)CCCNC(C)(C)[C@@H]6CC[C@]54C)[C@@H]3C2)cc1`, the growth is -64.5% (active).

On to `O=C1C(c2c[nH]c3ccccc23)=C(c2coc3cc(Br)ccc23)C(=O)N1O`, for which the growth is 93.1%.

In the case of `Cc1ccc(Cc2cnc(NC(=O)c3cc(C)oc3C)s2)cc1`, the growth is 76.1%.

In the case of `CN(Cc1ccccc1)c1nc(Cl)c(C2CC(c3ccc4c(c3)OCO4)=NN2c2cc(Cl)cc(Cl)c2)s1` (centres undefined), the growth is 96.2%.

As to `COc1ccc(/C=C/C(=O)c2cc3c(N)c(C(=O)Nc4ccccc4Cl)sc3nc2C)cc1`, the growth was 52.3%.

On to `COc1ccc(/C=N/NC(=O)CN2CCN(c3cc4c(cc3F)c(=O)c(C(=O)O)cn4C3CC3)CC2)cc1O`, for which the growth is 103%.

Consider `COc1ccc(-c2csc(NC(=O)CN3CCN(CCO)CC3)n2)cc1NS(=O)(=O)c1cccc2c(N(C)C)cccc12`, for which the growth was 88.1%.

`COc1cccc(NC(=O)c2sc3nc(C)c(C(O)c4ccccc4)cc3c2N)c1` (centres undefined): the growth is 22.9%.

As to `COc1ccc(N2CCN(S(=O)(=O)c3oc(-c4ccccc4)nc3C#N)CC2)cc1`, the growth was 57.3%.

As for `O=S(=O)(O)c1ccc(N=Nc2ccc(N=Nc3cccc4ccccc34)c(S(=O)(=O)O)c2)cc1`, the growth is 91.5%.

With `O=C1/C(=C/c2ccc(F)c(F)c2)CN(C(=O)C(Cl)Cl)C/C1=C\c1ccc(F)c(F)c1`, the growth was -81.2% (active).

With `O=S(=O)(Nc1cc(Sc2cccc3cccnc23)c(O)c2ccccc12)c1ccc(F)cc1`, the growth is 17.7%.

For the molecule `COc1cc(Cl)cc(-c2nn(C(=O)NS(=O)(=O)c3ccc(Cl)cc3)cc2-c2ccncc2)c1`, the growth was 89.1%.

For the molecule `CCN1CCN(CC(=O)Nc2nc3ccc(NCc4ccc(C)cc4)cc3s2)CC1`, the growth was 72.6%.

With `COc1cc(-c2nc(SCCC(C)C)nc(Nc3ccc(F)cc3)c2C#N)cc(OC)c1OC`, the growth is 84.3%.

On to `O=C(/C=C/c1ccc([N+](=O)[O-])cc1)c1ccccc1`, for which the growth was 93.2%.

On to `COc1cc(-c2nn(-c3cccc(NC(=O)CCN4CCN(C)CC4)c3)cc2-c2ccncc2)ccc1Cl`, for which the growth is 42.5%.

For the molecule `N#CC(Cc1cccc2ccccc12)c1cc2ccccc2[nH]1` (centres undefined), the growth was 85%.

Turning to `C#CCOCC1CN(C)C(=O)O1` (centres undefined), the growth is 111%.

`Cc1ccc(/C=C/c2c(C(=O)/C=C/c3ccccc3)c(C)nc3ccccc23)cc1`: the growth is 27.5%.

In the case of `Cc1ccc(-c2nc(C#N)c(S(=O)(=O)N(C)C)o2)cc1`, the growth was 89.2%.

`O=C(Nc1ncc(Cc2cccc(C(F)(F)F)c2)s1)c1ccc(-n2cnnn2)cc1`: the growth is 55%.

For `COc1c(F)cc(-n2c(C(=O)N3CC(F)C3)cc3cccnc32)cc1F`, the growth is 94.1%.

`N=C1/C(=C2\NC3C=CC=CC3S2)C(c2ccc(Cl)cc2)C2C(=O)N(c3ccccc3)C(=S)N12` (centres undefined): the growth is 97.4%.

With `COc1ccc(Cl)cc1Nc1nc(C(F)(F)F)ccc1C(=O)N/N=C/c1ccc(N(C)C)cc1`, the growth is 95.4%.

On to `Cc1ccc(NC(=O)c2ccc(CN3CCN(C)CC3)cc2)cc1Nc1nccc(-c2cccnc2)n1`, for which the growth is 82.9% and 76.2%.

As to `C=C1C(=O)O[C@H]2[C@H]1CC/C(COC(=O)NCCCCNC(=O)OC/C1=C/CC[C@@]3(C)O[C@H]3[C@H]3OC(=O)C(=C)[C@@H]3CC1)=C\CC[C@@]1(C)O[C@@H]21`, the growth was 38.3%.

Take `C[C@@H]1O[C@@H](O[C@H]2[C@@H](OC(=O)[C@]34CCC(C)(C)C[C@H]3C3=CC[C@@H]5[C@@]6(C)C[C@H](O)[C@H](O[C@@H]7O[C@H](CO)[C@@H](O)[C@H](O)[C@H]7O)[C@@](C)(CO)[C@@H]6CC[C@@]5(C)[C@]3(C)C[C@H]4O)OC[C@@H](O)[C@@H]2O)[C@H](O)[C@H](O[C@@H]2OC[C@@H](O)[C@H](O[C@@H]3OC[C@](O)(CO)[C@H]3O[C@@H]3OC[C@@H](O)[C@H](O)[C@H]3O)[C@H]2O)[C@H]1O[C@@H]1OC[C@](O)(CO)[C@H]1O`: the growth was 48.7%.

The record behind these values is PubChem BioAssay (NCI).
